Measured values reported in ChEMBL document CHEMBL1961873, “Compounds: GSK PKIS; Assays: Nanosyn kinase panel” (2012).

Legend:
[1] = target: Leukocyte tyrosine kinase receptor (Homo sapiens) (UniProt P29376); details: at 1 µM;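 note: each value is the mean inhibition of LTK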
[2] = target: Tyrosine-protein kinase Lyn (Homo sapiens) (UniProt P07948); details: at 0.1 µM
[3] = target: Tyrosine-protein kinase Lyn (Homo sapiens) (UniProt P07948); details: at 1 µM
[4] = target: Tyrosine-protein kinase Lyn (Homo sapiens) (UniProt P07948); details: at 0.1 µM; remark: listed apart in the source
[5] = target: Tyrosine-protein kinase Lyn (Homo sapiens) (UniProt P07948); details: at 1 µM; remark: listed apart in the source
[6] = target: T1, Tyrosine-protein kinase Mer (Homo sapiens) (UniProt Q12866); details: at 0.1 µM
T1 sequence (whole entry): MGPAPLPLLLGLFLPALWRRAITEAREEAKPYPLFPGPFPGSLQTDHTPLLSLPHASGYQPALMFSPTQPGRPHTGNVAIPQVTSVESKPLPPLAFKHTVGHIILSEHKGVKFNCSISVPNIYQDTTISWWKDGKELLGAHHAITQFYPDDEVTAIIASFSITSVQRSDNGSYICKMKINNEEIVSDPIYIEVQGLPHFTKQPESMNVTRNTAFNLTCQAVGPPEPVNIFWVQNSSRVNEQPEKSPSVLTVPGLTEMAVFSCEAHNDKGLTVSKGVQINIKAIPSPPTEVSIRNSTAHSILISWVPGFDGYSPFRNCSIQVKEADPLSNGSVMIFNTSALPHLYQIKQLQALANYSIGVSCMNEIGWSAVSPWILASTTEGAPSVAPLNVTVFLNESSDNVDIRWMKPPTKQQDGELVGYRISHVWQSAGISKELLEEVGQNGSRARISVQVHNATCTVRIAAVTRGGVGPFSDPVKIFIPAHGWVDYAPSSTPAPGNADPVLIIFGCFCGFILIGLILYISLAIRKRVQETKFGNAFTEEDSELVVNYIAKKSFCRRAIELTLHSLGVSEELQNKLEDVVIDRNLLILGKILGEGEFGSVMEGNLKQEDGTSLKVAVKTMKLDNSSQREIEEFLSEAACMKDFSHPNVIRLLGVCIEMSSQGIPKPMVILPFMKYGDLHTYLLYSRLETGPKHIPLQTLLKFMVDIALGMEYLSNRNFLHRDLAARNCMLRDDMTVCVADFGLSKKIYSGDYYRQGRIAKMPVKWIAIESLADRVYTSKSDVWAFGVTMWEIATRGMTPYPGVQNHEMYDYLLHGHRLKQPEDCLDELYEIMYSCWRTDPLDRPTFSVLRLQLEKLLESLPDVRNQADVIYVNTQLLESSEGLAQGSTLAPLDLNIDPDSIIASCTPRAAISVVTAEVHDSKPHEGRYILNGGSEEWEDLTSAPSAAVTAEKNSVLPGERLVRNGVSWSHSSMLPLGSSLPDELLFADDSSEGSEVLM

[7] = target: T1, Tyrosine-protein kinase Mer (Homo sapiens); details: at 1 µM
[8] = target: Hepatocyte growth factor receptor (Homo sapiens) (UniProt P08581); details: at 0.1 µM
Sequence of Hepatocyte growth factor receptor (Homo sapiens) (P08581 whole entry): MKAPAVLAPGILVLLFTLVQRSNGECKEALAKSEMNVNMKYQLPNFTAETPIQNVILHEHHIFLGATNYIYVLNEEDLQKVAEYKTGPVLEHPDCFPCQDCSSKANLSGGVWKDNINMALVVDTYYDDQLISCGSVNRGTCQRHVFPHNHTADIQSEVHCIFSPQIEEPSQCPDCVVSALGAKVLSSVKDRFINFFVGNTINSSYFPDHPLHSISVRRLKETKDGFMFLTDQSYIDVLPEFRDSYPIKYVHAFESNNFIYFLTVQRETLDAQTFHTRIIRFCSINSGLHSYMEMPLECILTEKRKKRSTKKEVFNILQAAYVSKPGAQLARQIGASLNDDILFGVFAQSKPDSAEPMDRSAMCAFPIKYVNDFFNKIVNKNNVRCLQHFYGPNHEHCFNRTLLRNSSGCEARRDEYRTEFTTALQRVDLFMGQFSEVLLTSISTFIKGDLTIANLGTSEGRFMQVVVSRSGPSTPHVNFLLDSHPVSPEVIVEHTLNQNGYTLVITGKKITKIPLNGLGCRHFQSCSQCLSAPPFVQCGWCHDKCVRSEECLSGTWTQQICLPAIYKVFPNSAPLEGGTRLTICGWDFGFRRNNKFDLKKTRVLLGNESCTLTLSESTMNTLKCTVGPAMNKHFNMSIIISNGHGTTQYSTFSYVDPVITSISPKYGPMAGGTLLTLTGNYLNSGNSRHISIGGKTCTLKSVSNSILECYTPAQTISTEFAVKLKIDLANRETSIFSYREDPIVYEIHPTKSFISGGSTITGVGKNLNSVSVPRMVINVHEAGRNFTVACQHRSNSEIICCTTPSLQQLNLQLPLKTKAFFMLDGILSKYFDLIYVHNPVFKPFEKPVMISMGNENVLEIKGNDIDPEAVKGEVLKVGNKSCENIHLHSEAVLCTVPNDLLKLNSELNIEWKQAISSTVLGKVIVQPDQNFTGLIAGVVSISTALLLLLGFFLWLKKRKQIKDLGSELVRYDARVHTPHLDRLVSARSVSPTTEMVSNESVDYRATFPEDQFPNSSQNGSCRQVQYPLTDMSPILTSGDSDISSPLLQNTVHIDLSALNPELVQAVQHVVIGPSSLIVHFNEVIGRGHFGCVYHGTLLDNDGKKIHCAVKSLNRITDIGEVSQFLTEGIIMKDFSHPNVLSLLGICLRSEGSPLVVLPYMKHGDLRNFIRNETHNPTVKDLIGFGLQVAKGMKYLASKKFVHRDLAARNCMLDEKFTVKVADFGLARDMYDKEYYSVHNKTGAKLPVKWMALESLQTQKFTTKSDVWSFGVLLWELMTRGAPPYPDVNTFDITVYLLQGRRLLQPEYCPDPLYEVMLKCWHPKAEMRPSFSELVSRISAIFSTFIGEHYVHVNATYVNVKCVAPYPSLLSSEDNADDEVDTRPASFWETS

[9] = target: Hepatocyte growth factor receptor (Homo sapiens) (UniProt P08581); details: at 1 µM
[10] = target: T2, Muscle, skeletal receptor tyrosine-protein kinase (Homo sapiens) (UniProt O15146); details: at 0.1 µM
T2 sequence (whole entry): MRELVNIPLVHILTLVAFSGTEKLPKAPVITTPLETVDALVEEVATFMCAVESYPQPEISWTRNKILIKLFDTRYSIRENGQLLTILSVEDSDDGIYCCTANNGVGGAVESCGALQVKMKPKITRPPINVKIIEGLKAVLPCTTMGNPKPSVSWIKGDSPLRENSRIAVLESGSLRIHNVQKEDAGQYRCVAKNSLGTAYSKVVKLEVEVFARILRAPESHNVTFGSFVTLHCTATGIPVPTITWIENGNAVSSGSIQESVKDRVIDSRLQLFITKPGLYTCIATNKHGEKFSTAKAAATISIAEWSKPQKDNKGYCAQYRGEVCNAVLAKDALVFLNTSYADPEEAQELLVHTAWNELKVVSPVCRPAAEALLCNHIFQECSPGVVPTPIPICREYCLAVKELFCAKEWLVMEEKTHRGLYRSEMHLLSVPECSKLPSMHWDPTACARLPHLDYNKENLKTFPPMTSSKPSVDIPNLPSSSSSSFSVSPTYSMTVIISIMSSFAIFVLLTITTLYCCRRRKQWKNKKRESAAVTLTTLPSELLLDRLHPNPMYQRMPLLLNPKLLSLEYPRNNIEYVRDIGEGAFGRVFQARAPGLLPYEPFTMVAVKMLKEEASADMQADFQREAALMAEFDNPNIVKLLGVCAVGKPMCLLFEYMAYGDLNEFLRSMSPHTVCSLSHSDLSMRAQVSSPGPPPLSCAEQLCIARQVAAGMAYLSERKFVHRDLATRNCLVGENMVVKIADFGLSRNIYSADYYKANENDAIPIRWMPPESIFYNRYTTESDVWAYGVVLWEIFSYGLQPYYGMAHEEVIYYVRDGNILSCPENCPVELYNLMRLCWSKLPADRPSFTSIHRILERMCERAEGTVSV

[11] = target: T2, Muscle, skeletal receptor tyrosine-protein kinase (Homo sapiens); details: at 1 µM
[12] = target: Platelet-derived growth factor receptor alpha (Homo sapiens) (UniProt P16234); details: at 0.1 µM
Sequence of Platelet-derived growth factor receptor alpha (Homo sapiens) (P16234 whole entry): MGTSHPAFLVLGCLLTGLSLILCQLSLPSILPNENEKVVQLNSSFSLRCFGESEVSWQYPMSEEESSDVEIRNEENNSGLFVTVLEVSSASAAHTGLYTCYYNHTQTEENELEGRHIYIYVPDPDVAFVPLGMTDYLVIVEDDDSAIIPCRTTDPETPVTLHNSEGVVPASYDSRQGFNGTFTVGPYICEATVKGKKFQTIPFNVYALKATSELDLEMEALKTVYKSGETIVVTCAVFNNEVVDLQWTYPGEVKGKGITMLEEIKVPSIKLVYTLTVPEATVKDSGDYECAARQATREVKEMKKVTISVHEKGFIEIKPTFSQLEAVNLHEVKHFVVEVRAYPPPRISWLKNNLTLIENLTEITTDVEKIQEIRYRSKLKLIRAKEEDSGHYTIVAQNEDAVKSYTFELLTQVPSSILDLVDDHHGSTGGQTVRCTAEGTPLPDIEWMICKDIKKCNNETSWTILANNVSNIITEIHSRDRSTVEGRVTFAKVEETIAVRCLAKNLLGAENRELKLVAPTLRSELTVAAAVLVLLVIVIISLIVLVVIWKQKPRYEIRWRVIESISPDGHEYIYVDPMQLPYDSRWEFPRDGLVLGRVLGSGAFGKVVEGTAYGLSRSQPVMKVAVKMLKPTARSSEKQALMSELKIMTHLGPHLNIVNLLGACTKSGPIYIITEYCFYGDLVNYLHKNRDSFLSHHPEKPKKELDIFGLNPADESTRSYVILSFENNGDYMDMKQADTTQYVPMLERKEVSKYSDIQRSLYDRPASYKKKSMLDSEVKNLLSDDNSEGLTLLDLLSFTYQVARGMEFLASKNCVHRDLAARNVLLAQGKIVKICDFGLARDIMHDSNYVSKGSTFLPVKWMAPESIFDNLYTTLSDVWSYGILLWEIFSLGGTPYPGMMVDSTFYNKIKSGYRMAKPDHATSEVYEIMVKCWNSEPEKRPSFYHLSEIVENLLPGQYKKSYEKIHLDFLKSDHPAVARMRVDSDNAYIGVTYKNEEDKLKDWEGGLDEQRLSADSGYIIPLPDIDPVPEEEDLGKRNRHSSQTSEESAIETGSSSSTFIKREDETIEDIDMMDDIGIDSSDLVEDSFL

[13] = target: Platelet-derived growth factor receptor alpha (Homo sapiens) (UniProt P16234); details: at 1 µM
[14] = test system: Platelet-derived growth factor receptor alpha (Homo sapiens), P16234 [D842V]; details: at 0.1 µM
[15] = test system: Platelet-derived growth factor receptor alpha (Homo sapiens), P16234 [D842V]; details: at 1 µM
[16] = test system: Platelet-derived growth factor receptor alpha (Homo sapiens), P16234 [T674I]; details: at 0.1 µM
[17] = test system: Platelet-derived growth factor receptor alpha (Homo sapiens), P16234 [T674I]; details: at 1 µM
[18] = test system: Platelet-derived growth factor receptor alpha (Homo sapiens), P16234 [V561D]; details: at 0.1 µM
[19] = test system: Platelet-derived growth factor receptor alpha (Homo sapiens), P16234 [V561D]; details: at 1 µM
[20] = target: Platelet-derived growth factor receptor beta (Homo sapiens) (UniProt P09619); details: at 0.1 µM;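 note: reported value is the mean percent inhibition of the kinase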
Sequence of Platelet-derived growth factor receptor beta (Homo sapiens) (P09619 whole entry): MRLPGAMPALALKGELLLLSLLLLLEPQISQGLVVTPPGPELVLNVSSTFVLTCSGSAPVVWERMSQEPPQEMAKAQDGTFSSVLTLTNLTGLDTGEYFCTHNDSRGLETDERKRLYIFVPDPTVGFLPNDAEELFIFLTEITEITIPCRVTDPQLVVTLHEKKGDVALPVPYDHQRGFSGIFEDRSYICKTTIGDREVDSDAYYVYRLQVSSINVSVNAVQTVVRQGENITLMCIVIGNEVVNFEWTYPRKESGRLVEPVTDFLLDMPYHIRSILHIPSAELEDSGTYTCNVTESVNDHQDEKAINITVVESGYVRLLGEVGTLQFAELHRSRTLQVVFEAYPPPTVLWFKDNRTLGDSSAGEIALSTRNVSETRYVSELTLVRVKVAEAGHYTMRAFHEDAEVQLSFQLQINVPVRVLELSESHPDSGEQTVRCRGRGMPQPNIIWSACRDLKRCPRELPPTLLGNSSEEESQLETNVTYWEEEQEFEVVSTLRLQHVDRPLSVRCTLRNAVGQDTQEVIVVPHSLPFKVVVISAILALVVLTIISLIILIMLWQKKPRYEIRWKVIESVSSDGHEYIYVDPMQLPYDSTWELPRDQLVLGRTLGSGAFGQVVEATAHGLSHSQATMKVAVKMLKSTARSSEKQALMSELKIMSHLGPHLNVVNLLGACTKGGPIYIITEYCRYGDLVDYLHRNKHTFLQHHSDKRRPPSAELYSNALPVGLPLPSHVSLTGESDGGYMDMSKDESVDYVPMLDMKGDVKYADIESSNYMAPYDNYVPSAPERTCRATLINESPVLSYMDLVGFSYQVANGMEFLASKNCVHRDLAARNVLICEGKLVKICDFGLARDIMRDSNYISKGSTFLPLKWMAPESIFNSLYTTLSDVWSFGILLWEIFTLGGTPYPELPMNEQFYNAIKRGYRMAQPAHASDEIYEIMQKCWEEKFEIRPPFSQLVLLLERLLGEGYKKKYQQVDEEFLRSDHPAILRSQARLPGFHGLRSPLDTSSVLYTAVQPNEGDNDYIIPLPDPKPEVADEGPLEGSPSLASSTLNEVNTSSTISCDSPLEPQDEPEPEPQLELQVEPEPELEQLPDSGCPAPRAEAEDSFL

Sequence of Tyrosine-protein kinase Lyn (Homo sapiens) (P07948 2-512 limits assumed): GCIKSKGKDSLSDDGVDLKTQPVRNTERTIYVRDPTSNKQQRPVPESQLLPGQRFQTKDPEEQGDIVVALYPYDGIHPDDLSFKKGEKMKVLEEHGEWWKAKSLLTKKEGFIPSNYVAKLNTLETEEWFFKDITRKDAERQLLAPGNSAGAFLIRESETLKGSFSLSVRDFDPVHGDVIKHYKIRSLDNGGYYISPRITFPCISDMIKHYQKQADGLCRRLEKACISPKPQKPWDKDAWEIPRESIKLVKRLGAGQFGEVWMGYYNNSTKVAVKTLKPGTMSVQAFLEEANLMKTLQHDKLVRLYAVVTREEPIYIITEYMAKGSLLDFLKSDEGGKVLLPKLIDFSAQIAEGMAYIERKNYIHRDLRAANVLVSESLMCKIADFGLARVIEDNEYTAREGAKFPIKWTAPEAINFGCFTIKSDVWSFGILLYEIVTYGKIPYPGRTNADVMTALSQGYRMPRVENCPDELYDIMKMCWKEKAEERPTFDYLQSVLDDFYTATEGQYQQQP
Sequence of Leukocyte tyrosine kinase receptor (Homo sapiens) (P29376 whole entry): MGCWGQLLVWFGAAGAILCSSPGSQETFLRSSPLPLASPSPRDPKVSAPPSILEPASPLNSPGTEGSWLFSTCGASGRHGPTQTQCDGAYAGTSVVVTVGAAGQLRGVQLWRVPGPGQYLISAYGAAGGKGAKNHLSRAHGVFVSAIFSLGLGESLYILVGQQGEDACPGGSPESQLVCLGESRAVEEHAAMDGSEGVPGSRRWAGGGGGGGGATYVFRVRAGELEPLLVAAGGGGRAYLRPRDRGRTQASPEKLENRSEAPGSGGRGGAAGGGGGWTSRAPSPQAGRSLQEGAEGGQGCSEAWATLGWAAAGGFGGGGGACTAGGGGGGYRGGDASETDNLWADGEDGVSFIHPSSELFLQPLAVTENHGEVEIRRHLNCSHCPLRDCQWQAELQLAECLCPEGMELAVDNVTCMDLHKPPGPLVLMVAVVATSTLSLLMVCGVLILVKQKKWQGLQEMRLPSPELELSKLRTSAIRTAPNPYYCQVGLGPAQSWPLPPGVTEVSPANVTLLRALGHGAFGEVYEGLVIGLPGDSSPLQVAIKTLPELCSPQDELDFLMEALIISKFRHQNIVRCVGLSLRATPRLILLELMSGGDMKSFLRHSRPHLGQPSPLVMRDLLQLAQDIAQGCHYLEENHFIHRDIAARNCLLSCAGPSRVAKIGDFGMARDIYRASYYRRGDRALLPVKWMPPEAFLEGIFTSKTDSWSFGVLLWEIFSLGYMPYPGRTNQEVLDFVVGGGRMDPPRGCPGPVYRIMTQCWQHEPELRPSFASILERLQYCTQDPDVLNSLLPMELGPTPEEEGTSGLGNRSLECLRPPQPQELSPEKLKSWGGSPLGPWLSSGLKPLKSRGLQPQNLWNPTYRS

SMILES | inhibition [1] [%] | inhibition [2] [%] | inhibition [3] [%] | inhibition [4] [%] | inhibition [5] [%] | inhibition [6] [%] | inhibition [7] [%] | inhibition [8] [%] | inhibition [9] [%] | inhibition [10] [%] | inhibition [11] [%] | inhibition [12] [%] | inhibition [13] [%] | inhibition [14] [%] | inhibition [15] [%] | inhibition [16] [%] | inhibition [17] [%] | inhibition [18] [%] | inhibition [19] [%] | inhibition [20] [%]
COc1cccc(COc2cc(-n3cnc4ccccc43)sc2C(N)=O)c1 | 2.93 | -0.93 | -1.31 | -1.21 | -1.14 | -2.89 | -0.86 | 4.83 | 2.86 | -1.3 | -3.86 | 4.14 | 14.5 | 0.88 | 6.81 | 1.86 | -0.65 | 0.87 | 5.54 | 0.6
COc1cccc(-n2ncc3c(N/N=C/c4ccncc4)ncnc32)c1 | 6.38 | 49 | 87.5 | 43.2 | 85 | 6.35 | 39.2 | 18.9 | 49.5 | 11.1 | 45.6 | 43 | 79.5 | 44.4 | 87.3 | 25.4 | 82.4 | 40.4 | 84.7 | 45
COc1cc(C=NNc2ncnc3c2cnn3Cc2ccccc2)ccc1O | -1.02 | 7.35 | 41.8 | 3.91 | 35.4 | 0.56 | 6.34 | -3.62 | 7.19 | -1.07 | 17.2 | 9.07 | 43.3 | 6.24 | 42.1 | -1.14 | 1.46 | 6.77 | 34.3 | 6.26
NS(=O)(=O)c1ccc(-c2ccc3c(NC(=O)C4CC4)n[nH]c3c2)cc1 | -0.4 | 2.87 | 3.71 | 1.42 | 3.29 | 0.15 | 4.26 | -4.19 | 0.32 | 3.88 | 8.82 | 5.05 | 15.1 | 1.45 | 5.77 | 2.04 | 1.43 | -0.07 | 8.8 | 6.55
CCn1c(-c2nonc2N)nc2c(C#CCN)ncc(OCCCN)c21 | -1.19 | 0.47 | 2.24 | 1.28 | 0.49 | 0.13 | 0.01 | 0.78 | 4.36 | 2.41 | 12.2 | 7.42 | 11.7 | 0.26 | 8.54 | 2.16 | 5.96 | 4.02 | 3.51 | 9.08
CCn1c(-c2nonc2N)nc2c(C#CC(C)(C)O)ncc(OC[C@@H]3CCCN3)c21 | 2.22 | 2.35 | 1.33 | 1.2 | 1.89 | -0.41 | -0.43 | 5.01 | 5.81 | -2.15 | -3.74 | 5.65 | 24.4 | 7.78 | 44.4 | 4.92 | 26.6 | 2.28 | 22.3 | 8.36
Cc1cc(-c2ccco2)cc(C)c1/C=C/c1cncc(-c2nn[nH]n2)c1 | 1.64 | 1.98 | 5.29 | 2.99 | 3.6 | 0.26 | 3.44 | 4.92 | 3.8 | -1.44 | -4.43 | 5.56 | 9.36 | 3.41 | 3.27 | 2.56 | 3.42 | 2.25 | 7 | 0.05
